# Results: PubChem BioAssay (NCATS)
# Results filed as inconclusive are left out. Where a call stands in place of a potency, no number is given. The source made the active and inactive calls. The call rests on the fitted dose curve; in most records, active means well fitted inhibition curve with a large enough effect; inconclusive means small, poorly fitted or top-dose-only effect; inactive means flat fitted curve, though single readings scatter.
# Assay: P-glycoprotein substrates identified in KB-8-5-11 adenocarcinoma cell line, qHTS therapeutic library screen (AID 1346987); further: nearly all actives have a fitted effect of over 65% in size
# Details: KB-8-5-11 (P-gp overexpressing) viability, CellTiter-Glo, 72 h; series mostly up to 44.5 µM
# Outline: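 Luminescence from CellTiter-Glo, read 5 min after addition, quantified survival of KB-8-5-11 (P-gp-overexpressing) cells exposed to compounds for 72 h. AC50 was derived from concentration-response curves.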
# Potency means the concentration at half of the fitted maximal effect.
row,SMILES,Potency
1,COc1cc(N2CCC(O)CC2)ccc1Nc1nc(Nc2ccccc2S(=O)(=O)C(C)C)c2[nH]cnc2n1,inactive
2,CC1(C=O)CCCC2(C)C1CCC13CC(CO)C(CCC12)C3 (stereo not given),inactive
3,COc1ccc2nc3n[nH]c(C)c3c(NCCOCCO)c2c1,inactive
4,O=C(c1ccccc1)c1c(O)cc(O)cc1O[C@@H]1O[C@H](CO)[C@@H](O)[C@H](O)[C@H]1O,inactive
5,O=C(Nc1nnc(-c2ccc3c(c2)OCCO3)o1)C1CCCCC1,inactive
6,COc1cc2nc(N3CCN(C(=O)c4ccco4)C4CCCCC43)nc(N)c2cc1OC (stereo not given),14.6 µM (active)
7,CC(C)=CCC[C@](C)(O[C@@H]1O[C@H](CO[C@@H]2OC[C@@H](O)[C@H](O)[C@H]2O)[C@@H](O)[C@H](O)[C@H]1O)[C@H]1CC[C@]2(C)[C@@H]1[C@H](O)C[C@@H]1[C@@]3(C)CC[C@H](O[C@@H]4O[C@H](CO)[C@@H](O)[C@H](O)[C@H]4O)C(C)(C)[C@@H]3CC[C@]12C,inactive
8,CC(C)C[C@@H]1NC(=O)[C@@H]2C[C@@]34C[C@@H]5[C@@]6(C)CCCC(C)(C)C6CC[C@@]5(C)N(c5ccccc53)[C@H]4N2C1=O (stereo not given in full),inactive
9,CNC(C)C(=O)NC(C(=O)N1CCCC1C(=O)Nc1snnc1-c1ccccc1)C1CCCCC1 (stereo not given),inactive
10,O=C(NCCCN1CCC2(CC1)OCc1ccccc12)[C@H]1CCCN1Cc1ccccc1,inactive
11,CC[C@H]1OC(=O)[C@H](C)[C@@H](O[C@H]2C[C@@](C)(OC)[C@@H](O)[C@H](C)O2)[C@H](C)[C@@H](O[C@@H]2O[C@H](C)C[C@H](N(C)C)[C@H]2O)[C@](C)(O)C[C@@H](C)[C@@H]2N[C@@H](COCCOC)O[C@@H]([C@H]2C)[C@]1(C)O,inactive
12,O=C(NO)c1ccc(CC(=O)N(CCO)c2ccccc2)cc1,inactive
13,CC1CCCC[C@H]2C(=O)C=C[C@H](O)[C@@H]2CC(=O)O1 (stereo not given in full),7.31 µM (active)
14,CCCCCCCCn1cc(CN(CC)CC)c2cc(-c3cnc(N)nc3)ccc21,18.4 µM (active)
15,Cc1ccccc1CNc1ncnc2c1ncn2[C@@H]1O[C@H](CO)[C@@H](O)[C@H]1O,inactive
16,C/C1=C/CCC2=CC(OC2=O)C(C)(C)/C=C/C1=O (stereo not given),3.26 µM (active)
17,CC(=O)O[C@H]1CC[C@@]2(C)C(=CC[C@H]3[C@@H]4CC[C@H](C(C)=O)[C@@]4(C)CC[C@@H]32)C1,inactive
18,CN(C)C(=O)Nc1cccc(-c2ccc(N(C)C)cc2)c1,inactive
19,NCCOc1cc(C(=O)Nc2cc(OCCN)c3ccccc3n2)nc(C(=O)Nc2cc(OCCN)c3ccccc3n2)c1,inactive
20,CNC[C@@H]1CC[C@@H](N)[C@@H](O[C@H]2[C@H](O)[C@@H](O[C@H]3OC[C@](C)(O)[C@H](NC)[C@H]3O)[C@H](N)C[C@@H]2N)O1,inactive

row,SMILES,Potency
1,Nc1nc(O)c(C2=C3C(=Nc4ccccc43)C(=O)NCC2)[nH]1,inactive
2,CC(=O)OC1C(OC(=O)c2ccccc2)C2C(C)(C)CCC(OC(C)=O)C2(C)C23CCC(C)(C2)C(=O)CC13 (stereo not given),inactive
3,COC(=O)C[C@](O)(CCCC(C)(C)O)C(=O)O[C@@H]1C(OC)=CC23CCCN2CCc2cc4c(cc2[C@H]13)OCO4 (stereo not given in full),13 µM (active)
4,COC(=O)CC1OC(C)C2=C(O)c3c(O)cccc3C(=O)C23OC13 (stereo not given),10.1 µM (active)
5,Nc1c(S(=O)(=O)c2ccccc2)c2nc3ccccc3nc2n1-c1ccc(F)cc1,inactive
6,COc1cc2nc(N3CCN(C(=O)COc4c(OC)cccc4C(C)C)CC3)nc(N)c2cc1OC,inactive
7,C=C(CCC1C(C)(O)CCC2C(C)(C)C(O)CCC12C)C(O)CO (stereo not given),inactive
8,c1ccc(-c2cnn3cc(-c4ccc(OCCN5CCOCC5)cc4)cnc23)cc1,1.64 µM (active)
9,CN(C)[C@@H]1CCc2[nH]c3ccc(NC(=O)c4ccc(F)cc4)cc3c2C1,inactive
10,Cn1ncnc1[C@H]1c2n[nH]c(=O)c3cc(F)cc(c23)N[C@@H]1c1ccc(F)cc1,inactive
11,CCCCCCCCCCCCCCCC(=O)OCCC1CCN(CCCN2c3ccccc3Sc3ccc(S(=O)(=O)N(C)C)cc32)CC1,inactive
12,CC[C@H]1OC(=O)[C@H](C)[C@@H](O[C@H]2C[C@@](C)(OC)[C@@H](O)[C@H](C)O2)[C@H](C)[C@@H](O[C@H]2O[C@H](C)C[C@H](N(C)C)[C@H]2O)[C@](C)(O)C[C@@H](C)C(=O)[C@H](C)[C@@H](O)[C@]1(C)O,inactive
13,CCOC(=O)Nc1ccc2c(c1)N(C(=O)CN(C)C)c1ccccc1CC2,inactive
14,COc1c2c(nc3occc13)C(CC=C(C)C)(OC)C(O)CC2 (stereo not given),inactive
15,COC(=O)/C=C/C=C/C(=O)OC1C=C2COC(=O)C2(O)C2(C)CCCC(C)(C)C12 (stereo not given),inactive
16,CCCCOc1ccc(S(=O)(=O)n2c(C)nc3ccccc32)cc1,inactive
17,COCC(c1ccc(C(F)(F)F)cc1)N1CCN(C2(C)CCN(C(=O)c3c(C)ncnc3C)CC2)CC1C (stereo not given),inactive
18,O=C1O[C@H]2[C@H](O)[C@@H]1OC(O)[C@H]2O (stereo not given in full),inactive
19,O=C(Cn1c(=O)sc2ccc(Cl)cc21)N1CCN(CCO)CC1,inactive
20,CCC(=O)OCC(=O)[C@@]1(OC(=O)CC)[C@H](C)C[C@H]2[C@@H]3CCC4=CC(=O)C=C[C@]4(C)[C@@]3(F)[C@@H](O)C[C@@]21C,inactive
